Screening data: PubChem BioAssay, several laboratories
APOBEC3G inh = APOBEC3G (human) deaminase inhibition; Q9HC16; inhibition, % at 20 µM; 330,000 compounds, 0.28% hits; recombinant A3G, ssDNA deamination FAM/TAMRA fluorescence;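 active = inhibition of at least 40% at 20 µM, with no more than 30% in the related APOBEC3A deaminase screen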;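 note: plate controls were DMSO wells with A3G for no effect and wells lacking A3G enzyme for full effect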
A3A deaminase = blocks human APOBEC3A ssDNA deamination; P31941; recombinant A3A, FAM/TAMRA ssDNA deamination fluorescence; inhibition, % at 20 µM; 330,000 compounds, 0.41% hits; AID 493011;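 active = at least 40% inhibition at 20 µM here, with at most 30% in a related deaminase screen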;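 note: plate controls were A3A with DMSO for no effect and wells lacking A3A enzyme for full effect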
NRP1-CendR mod = alters CendR peptide binding to human NRP-1; O14786; FAM-RPARPAR peptide binding to NRP-1, fluorescence polarization; inhibition, % at 25 µM; 360,000 compounds, 0.85% hits; AID 602438;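 active = inhibition or corrected inhibition above about 18%, plus a signal ratio from 0.5 to 1.5, limit read from the data, passing the limit was not always enough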
Target sequence (O14786 whole entry, looked up): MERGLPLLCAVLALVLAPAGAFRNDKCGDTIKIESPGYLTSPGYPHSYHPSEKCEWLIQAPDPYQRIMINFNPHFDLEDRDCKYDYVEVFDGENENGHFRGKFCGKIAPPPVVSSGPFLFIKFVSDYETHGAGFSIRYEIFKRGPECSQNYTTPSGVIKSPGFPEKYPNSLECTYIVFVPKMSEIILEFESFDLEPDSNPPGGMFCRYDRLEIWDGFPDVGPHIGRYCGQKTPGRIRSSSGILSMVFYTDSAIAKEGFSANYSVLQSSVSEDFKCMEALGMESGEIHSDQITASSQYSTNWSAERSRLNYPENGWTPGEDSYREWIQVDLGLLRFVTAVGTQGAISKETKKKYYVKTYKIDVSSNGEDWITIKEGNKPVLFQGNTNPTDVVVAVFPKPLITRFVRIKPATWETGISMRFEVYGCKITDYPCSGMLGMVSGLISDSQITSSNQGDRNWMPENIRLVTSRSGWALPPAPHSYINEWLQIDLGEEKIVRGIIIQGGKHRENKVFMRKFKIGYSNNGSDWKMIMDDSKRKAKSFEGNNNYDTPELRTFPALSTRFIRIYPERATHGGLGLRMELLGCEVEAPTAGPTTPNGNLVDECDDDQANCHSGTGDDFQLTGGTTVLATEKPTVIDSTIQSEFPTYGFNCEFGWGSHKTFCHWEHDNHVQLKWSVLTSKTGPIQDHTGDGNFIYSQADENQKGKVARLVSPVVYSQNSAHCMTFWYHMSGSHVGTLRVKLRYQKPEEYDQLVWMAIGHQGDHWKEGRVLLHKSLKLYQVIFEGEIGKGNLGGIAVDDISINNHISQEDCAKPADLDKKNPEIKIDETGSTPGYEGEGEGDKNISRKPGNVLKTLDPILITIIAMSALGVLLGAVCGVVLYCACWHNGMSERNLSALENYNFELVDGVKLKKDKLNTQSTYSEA
ALR inh = blocks human ALR sulfhydryl oxidase activity; inhibition, % (concentration not given with the values); purified ALR, DTT oxidation, H2O2 HRP-luminol luminescence; 290,000 compounds, 3.8% hits;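 active = mean replicate inhibition above about 79%, with every replicate also reaching it, limit read from the data; inconclusive = only one of the two criteria met; inactive = mean below limit and not every replicate reaching it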
CR mimetic SO = yeast age-related superoxide inhibition as caloric restriction mimetic; 330,000 compounds, 0.18% hits; S. cerevisiae aged cells, superoxide DHE fluorescence; active compounds read low; superoxide response (% of plate mean), % at 10 µM; AID 2690;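 active = superoxide response under a set limit, about three screen SD below normal, cut at about 65% in these data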;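 note: yeast aged for seven days with compound at 30 °C before DHE staining; 100% = average MFI of all compound-treated wells on the plate with controls excluded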
PfM18AAP inh-1 = blocks P. falciparum M18 aspartyl aminopeptidase; recombinant PfM18AAP, H-Glu-NHMec fluorogenic cleavage; 290,000 compounds, 1.2% hits; inhibition, % at 7.35 µM; AID 1822;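 active = inhibition above the campaign mean inhibition over all tested compounds plus 3 SD, cut at about 28% in these data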;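 note: 0% = plate median of test compound wells and 100% = 2 mM ZnCl2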
PfM18AAP inh-2 = confirmation of Plasmodium falciparum M18 aspartyl aminopeptidase inhibitors; inhibition, % at 7.35 µM; recombinant PfM18AAP, H-Glu-NHMec fluorogenic cleavage; 2,400 compounds, 28% hits; shares compounds with PfM18AAP inh-1;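 active = mean inhibition over replicate wells above the hit cutoff set for the earlier primary screen, cut at about 29% in these data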;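 note: 0% = median of test compound wells and 100% = 2 mM ZnCl2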
CTSL1 confirm = Cathepsin L (human) inhibition, confirmation; shares compounds with PfM18AAP inh-1; purified cathepsin L1, Z-Leu-Arg-MCA fluorescence; inhibition, % at 5.96 µM; 2,400 tested, under 10 active; AID 2178;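 active = average inhibition across replicates above the hit cutoff set in the earlier primary screen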;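 note: 0% = median of test compound wells and 100% = Z-Phe-Ala-diazomethylketone 1 µM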
* marks the source's active call; other numbers are inactive results; u = inconclusive; x = no result given. An excerpt weighted towards active compounds, which were near 5.2% of everything screened.

SMILES	APOBEC3G inh	A3A deaminase	NRP1-CendR mod	ALR inh	CR mimetic SO	PfM18AAP inh-1	PfM18AAP inh-2	CTSL1 confirm
CCN(CC)C(=O)c1sc(NC(=O)c2cccc([N+](=O)[O-])c2)c(C#N)c1C	-6	-3	-2	14	94	0	x	x
O=C(NCCN1CCOCC1)c1cn(-c2ccccc2)nc1-c1cccs1	0	0	5	2	108	-10	x	x
O=C(Nc1c(S(=O)(=O)c2ccccc2)csc1Br)c1ccccc1Cl	-5	-4	2	3	106	4	x	x
O=C(CCc1ccc(O)c(O)c1)N/N=C/c1ccc2c(c1)OCO2	-5	-5	22	95*	103	79*	50*	4
N#Cc1c(N2C(=O)Nc3ccccc3N2O)sc2c1CCCCCC2	-10	-3	-11	69	117	35*	-41	8
Cc1cc(/C=N/Nc2ccc([N+](=O)[O-])cn2)c(C)n1-c1ccccc1	4	3	-19	2	95	51*	-20	3
O=C(N1CCOCC1)N1CCCC(c2nc(-c3cccs3)no2)C1 (stereo not given)	-6	0	5	-11	96	-5	x	x
O=C(NCc1cccnc1)NC1(C(F)(F)F)Oc2ccccc2O1	-3	-1	7	x	96	55*	-2	4
O=C(Nc1cccn(Cc2cccc(F)c2)c1=O)NC1CCCCC1	-6	-1	-20	x	101	1	x	x
O=C(O)c1ccnc(SCC(=O)c2ccccc2)c1	-3	1	-4	x	90	50*	26	0
O=C(C1CC1)N1CCN=C1SCc1cccc(C(F)(F)F)c1	0	3	4	u	91	0	x	x
COc1ccc(-c2cc(C(F)(F)F)n3nc(N)nc3n2)cc1	2	4	-6	-5	93	-14	x	x
CC(C(=O)OCC(=O)c1ccc([N+](=O)[O-])cc1)N1C(=O)C2C3CCC(C3)C2C1=O (stereo not given)	-4	-1	14	29	101	41*	-11	-1
Oc1ccc(N2CCN(c3nnnn3-c3ccccc3)CC2)cc1	21	0	6	99*	96	32*	-3	1
COCCNC(=O)[C@@H]1CSC2c3ccc(OC)c(OC)c3C(=O)N21 (stereo not given in full)	5	3	-1	-1	123	-1	x	x
O=C(NNC(=O)c1ccc2ccccc2c1)Nc1ccc(F)cc1	-3	0	4	1	102	1	x	x
Cc1ccc(C(=O)Nc2ccc(Nc3ccccc3)cc2)cc1C	-3	-1	1	16	93	x	x	x
CCOc1cc(C2NC(=O)NC2=O)ccc1O (stereo not given)	-8	-2	-5	32	102	35*	-42	-5
CCOc1cc(C2C(C(=O)c3ccc(C)cc3)=C(C(=O)OC)Nc3nnnn32)ccc1O (stereo not given)	-4	2	-5	7	103	57*	-25	0
O=S(=O)(Nc1ccc2c(c1)nc1n2CCN(Cc2ccccc2)C1)c1ccccc1	-4	-3	-14	x	91	60*	-28	4
O=CN/C=C/c1cc(O)ccc1O	61	39	-11	98*	113	61*	83*	0
O=C(O)Cn1cc(/C=N/Nc2ccc([N+](=O)[O-])cn2)c2ccccc21	-9	0	-57	99*	103	53*	-20	-1
CCN1C(=O)N(C)C(N(O)C(=O)NC)C1(C)C (stereo not given)	-6	-3	7	x	91	42*	-59	-4
COc1ccc(Cl)cc1C(=O)Nn1cnnc1	-6	-6	-10	x	101	37*	28	-4
Cc1cc(C)c2nc(NNC(=O)c3ccc(S(=O)(=O)N4CCCCC4)cc3)sc2c1	0	1	5	6	102	36*	-22	3
SMILES	APOBEC3G inh	A3A deaminase	NRP1-CendR mod	ALR inh	CR mimetic SO	PfM18AAP inh-1	PfM18AAP inh-2	CTSL1 confirm
Cc1cc(C)nc(Sc2nc(Cl)nc(N(c3ccccc3)c3ccccc3)n2)n1	4	-5	-17	54	93	47*	22	-2
CCN1CCN(C(=S)c2ccc(Cl)c(Cl)c2)CC1	10	-6	-9	9	114	45*	6	0
COC(=O)C1=C(C(C)=O)C(c2ccc(C)cc2)n2nnnc2N1 (stereo not given)	-3	-3	-4	11	106	52*	-33	2
Cc1cccc(N2CCN(C(=O)c3cccs3)CC2)c1C	-1	-1	1	0	108	-11	x	x
CCN(CCCCCCN)c1ccc2c(=O)[nH][nH]c(=O)c2c1	2	1	7	0	92	3	x	x
CC(Sc1nnc(C2CC2)n1-c1ccccc1)C(=O)N1CCNC1=O (stereo not given)	-11	22	4	x	x	x	x	x
COc1ccc(-n2c(=O)c3c4c(sc3n3c(C)nnc23)COC(C(C)C)C4)cc1 (stereo not given)	x	x	x	x	x	3	x	x
O=c1c2ccccc2c(/C=N/n2cnnc2)c(O)n1-c1ccccc1	1	3	-14	30	109	65*	72*	1
C=C(C)CCC1(C)NC(=O)N(c2ccccc2)N1 (stereo not given)	4	0	-6	5	101	0	x	x
Cn1nccc1C(=O)N1CCCC(Nc2ccc(F)cc2)C1 (stereo not given)	-3	-4	-1	72	94	8	x	x
COc1c2ccccc2nc2ccccc12	-4	2	5	-7	98	-7	x	x
O=C(Nc1ncc(Cc2cc(Cl)ccc2Cl)s1)c1ccc([N+](=O)[O-])cc1	-3	-5	-1	-13	91	-9	x	x
COC(=O)c1cc2oc3ccccc3c2n1Cc1ccccn1	1	2	6	-4	89	-6	x	x
Cc1ccc(N/C=C(\C2OC(=O)c3ccccc32)[N+](=O)[O-])c(C)c1 (stereo not given)	-6	-3	10	0	96	51*	-36	5
COc1cccc2c3c(c(=O)[nH]c12)CC(C)(C)O3	-1	0	-5	14	96	x	x	x
O=C(c1ccco1)N1CCN(C(=O)N2CCCCC2)CC1	-6	-2	-3	-1	92	90*	-35	-3
O=C(NNc1nccc(C(F)(F)F)n1)Nc1cccc(Cl)c1	-6	-3	-1	-1	94	46*	14	-2
Cn1c(CCC(=O)Nc2ccc(S(C)(=O)=O)cc2)nc2cc(S(=O)(=O)N3CCOCC3)ccc21	x	x	-5	x	x	x	x	x
O=[N+]([O-])c1ccccc1NC(=S)N/N=C/c1ccc(O)c(O)c1	-3	0	5	70	91	59*	40*	1
COc1ccc(O)c(/C=N/NC(=S)Nc2cccc(S(=O)(=O)N(C)C)c2)c1	x	x	-32	73	88	26	x	x
